Source: PubChem BioAssay (NCATS)
“And” between values parts separate entries of the source, which are not always exact repeats. Identical values can stand only once. Results filed as inconclusive are left out. Where a call stands in place of a potency, no number is given. The source made the active and inactive calls. Calls come from the whole dose curve; as a rule, active = well fitted inhibition curve with a large enough effect; inconclusive = small, poorly fitted or top-dose-only effect; inactive = flat fitted curve, though single readings scatter.

These molecules were tested on MCC-26 (assay: qHTS assay to identify novel small-molecules to repurpose for Merkel cell carcinoma treatment (AID 1296009; note: nearly all actives have a fitted effect of over 60% in size)). Settings: MCC and control cell lines, CellTiter-Glo viability, 72 h; series mostly up to 46 µM.
In short: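 CellTiter-Glo luminescence after 72 hr compound exposure at 37 degree celsius gave cell viability. Libraries NPC and MIPE were run as 8- and 11-point dose responses; RLUs normalized to DMSO (negative) and no-cell (cytotoxicity) controls.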
Potency is the fitted concentration of half-maximal effect.

Q: CC(N)C12CC3CC(CC(C3)C1)C2 (configuration not stated) was tested. Which Potency did it give?
A: inactive

Q: With COc1cccc(N(C)C(=S)Oc2ccc3c(c2)CCCC3)n1 as the molecule, how does the Potency read?
A: inactive

Q: Which Potency does the source give for NC(=O)c1cccc(N)c1 here?
A: inactive

Q: O=c1oc2c(O)c(O)cc3c(=O)oc4c(O)c(O)cc1c4c23 was tested. Which Potency did it give?
A: inactive

Q: How did the Potency turn out when Nc1nc(=S)c2[nH]cnc2[nH]1 was run?
A: 20.9 µM (active)

Q: Which Potency does the source give for N[C@@H](C(=O)N[C@@H]1C(=O)N2C(C(=O)O)=C(Cl)CS[C@H]12)c1ccccc1 here?
A: inactive

Q: With CC(C)C[C@H](NC(=O)[C@H](CCc1ccccc1)NC(=O)CN1CCOCC1)C(=O)N[C@@H](Cc1ccccc1)C(=O)N[C@@H](CC(C)C)C(=O)[C@@]1(C)CO1 as the molecule, how does the Potency read?
A: 0.105 µM (active)

Q: How did the Potency turn out when NC(=O)c1ccc2[nH]ccc2c1 was run?
A: inactive

Q: For COC(c1ccccc1)(c1ccccc1)[C@H](Oc1nc(C)cc(C)n1)C(=O)O, which Potency is on record?
A: inactive

Q: With COc1nc(N)nc2c1ncn2[C@@H]1O[C@H](CO)[C@@H](O)[C@@H]1O as the molecule, how does the Potency read?
A: inactive

Q: For CCN(CC)CCn1c(=O)c(Cc2ccc(OC)cc2)nc2ccccc21, which Potency is on record?
A: inactive

Q: COc1cc(NS(=O)(=O)c2ccc(N)cc2)nc(OC)n1 was tested. Which Potency did it give?
A: inactive

Q: Which Potency does the source give for O=C(NCC1CN(c2ccc(N3CCOCC3=O)cc2)C(=O)O1)c1ccc(Cl)s1 (configuration not stated) here?
A: inactive

Q: How did the Potency turn out when CN(C)c1ccc(C(=C2C=CC(=[N+](C)C)C=C2)c2ccc(N(C)C)cc2)cc1 was run?
A: 7.5 µM (active) and 4.69 µM (active)

Q: For CC1=C(C(=O)O)N2C(=O)[C@@H](NC(=O)C(N)c3ccccc3)[C@H]2SC1 (some centres not stated), which Potency is on record?
A: inactive

Q: Which Potency does the source give for CCN1CCCC1CNC(=O)c1cc(S(N)(=O)=O)ccc1OC (configuration not stated) here?
A: inactive

Q: CC(C)NCC(O)c1ccc(NS(C)(=O)=O)cc1 (configuration not stated) was tested. Which Potency did it give?
A: inactive
